From PubChem BioAssay (NCI) come the findings set out here.

Compounds without any hit were thinned out: in the full panel of roughly 79,000, 15% have a hit. The source made the active and inactive calls. Cut-off read from the data, not from the text of the source: active = growth inhibition above about 70%; inactive = the rest.

A short description of this test: NCI Yeast Anticancer Drug Screen. Data for the mec2-1 strain (AID 157). As to conditions: S. cerevisiae mec2-1 strain, at 50.0 µM, hits give high values. The procedure: Growth inhibition of yeast strains with defined genetic alterations is measured as a screen for potential anti-cancer activity. Selected strains with alterations in DNA damage repair or cell cycle control were exposed to compounds and growth inhibition was measured relative to vehicle treated controls. The strain used in this assay is mec2-1
On to `CCOC(=O)c1cc2cc(C)cc(C(=O)c3ccc([N+](=O)[O-])cc3)c2[nH]1`, for which the growth inhibition is 25.4% (inactive). With `O=S(=O)(Nc1ccccc1C(O)c1ccccc1)c1ccccc1` (stereo not given), the growth inhibition is 0.8% (inactive). To `CC1(c2ccccc2)CCCCC1OC(N)=O` (stereo not given) belongs -21.9% (inactive). To `CCOc1cccc(/C=N/N=C2\C(=O)Nc3c(Cl)cc(Cl)cc32)c1O` belongs 15.6% (inactive); to `O=S1(=O)c2ccccc2NC(c2ccc3ccccc3c2)CC1c1ccccc1F` (stereo not given), -28.1% (inactive). The result for `CCCCCCCCCCN=C(N)CSSCC(N)=NCCCCCCCCCC` reads 97% (active); that for `O=C(Nc1ccccc1C(=O)O)C(=O)C(C(=O)c1ccccc1-c1ccccc1)C1OC(=O)c2ccccc21` (stereo not given), 5.65% (inactive).

In the case of `COC(=O)/C(C)=C/C=C/C(C)C(O)C(C)C1OC(CC(OC)OC)C(C)C(O)C1C` (stereo not given), the growth inhibition is 22.2% (inactive). The result for `Clc1ccc(-c2nc(CSc3ccccn3)cs2)cc1` reads -12.4% (inactive). To `ClCCCCC(Cl)(Cl)Cl` belongs 27.6% (inactive); to `Nc1cccc(OCC2CCCN3CCCCC23)c1` (stereo not given), -17.9% (inactive); to `CN1CC(O)C(C(=O)NC23CC4CC(CC(C4)C2)C3)C1` (stereo not given), 4.15% (inactive). Take `CCCOC(=O)/C=C/C(=O)N1CC(C)N(C(=O)/C=C/C(=O)OCCC)CC1C` (stereo not given): the growth inhibition is -1.25% (inactive). The result for `CC(C)C(NC(=O)C1CSC(C)(C)N1C=O)C(N)=O` (stereo not given) reads -31.6% (inactive); that for `CCCC=Nc1ccccc1`, 3.65% (inactive). Take `CCCCCCC(=O)/C=C/c1cc(Cl)cc(Cl)c1OCOC`: the growth inhibition is 26.1% (inactive). To `CCOC(=O)CCc1c(C)c2c(OC(C)=O)cc(OC(C)=O)cc2oc1=O` belongs 0.9% (inactive); to `CC1CCCCC12COC(O)CO2` (stereo not given), -23.4% (inactive).

Take `Cc1nc(N)sc1C(=O)/C=C/c1ccc([N+](=O)[O-])cc1`: the growth inhibition was -2.6% (inactive). To `CS(=O)(=O)OC1C(OC(=O)c2ccccc2)COC(OCc2ccccc2)C1OS(C)(=O)=O` (stereo not given) belongs 13.2% (inactive); to `CC(C)N1CC2CC(CN(C(=O)c3ccc(Cl)cc3)C2)C1`, -8.45% (inactive); to `COc1cc(/C=C(\OC(C)=O)c2ccc3c(c2)OCO3)cc(OC)c1OC`, -0.95% (inactive). To `CCCCCc1cc(O)cc2c1Oc1cc(O)cc(C(=O)CCCC)c1C(=O)O2` belongs -17.2% (inactive); to `NC(=O)N/N=C(\c1ccccc1)C1CCCCc2ccccc21` (stereo not given), 20.6% (inactive). Regarding `Cc1ccc(S(=O)(=O)/N=C2\CCN(S(=O)(=O)c3ccccc3)N2S(=O)(=O)c2ccc(C)cc2)cc1`, the growth inhibition was 15.5% (inactive).

With `COc1ccc(-c2cc(=O)c3cc(C)c(C)c(C(=O)O)c3o2)cc1`, the growth inhibition was -2.95% (inactive). The result for `Cc1cccc(C)c1NC(=O)Oc1ccc(Cl)cc1Cc1ccccc1` reads 99.5% (active).

In the case of `Clc1ccccc1-c1nnc(-c2cccc(-c3nnc(-c4ccccc4Cl)o3)n2)o1`, the growth inhibition is 6.75% (inactive). For the molecule `Cc1cc2nc(CC(O)c3nc4cc(C)c(C)cc4[nH]3)[nH]c2cc1C` (stereo not given), the growth inhibition is -12.9% (inactive). To `N#CCCC(=O)O` belongs 0.45% (inactive). To `C[C@@]12CCC(=O)c3coc(c31)C(=O)c1cc3c(cc12)C(=O)C=CC3=O` belongs 93.2% (active); to `COc1cc(C(OC(C)=O)OC(C)=O)c(Cl)cc1OC(C)=O`, 5.15% (inactive); to `O=C(OCC(OC(=O)c1ccccc1)C(OC(=O)c1ccccc1)C(OC(=O)c1ccccc1)c1nn[nH]n1)c1ccccc1` (stereo not given), 88.4% (active).

As to `O=C(O)Cc1cc2cccc([N+](=O)[O-])c2[nH]1`, the growth inhibition was 6.65% (inactive).

In the case of `COC1=CC(=O)C(=O)C=C1C(C)(C)C`, the growth inhibition is 40.3% (inactive). The result for `COc1ccc(OC)c(NC(=O)C(=O)C(C(=O)c2ccccc2F)C2OC(=O)c3ccccc32)c1` (stereo not given) reads -20.2% (inactive); that for `O=C1NC2(CCCCC2)C(=O)N1CCN1C(=O)NC2(CCCCC2)C1=O`, 4.2% (inactive).

Take `O=C(O)C(CCl)(CCl)CCl`: the growth inhibition was 1.3% (inactive). The result for `C/C(=C/c1ccccc1)C(=O)O` reads -18.8% (inactive); that for `CCC(C)(O)C#CC#CC(C)(O)CC` (stereo not given), -22.2% (inactive).
